{"source": "PubChem BioAssay AID743449", "about": "(Broad Institute, 2014)", "note": "About 90 (0.9%) of roughly 9,900 compounds were called active. Not shown: some 2% with an inconclusive outcome. Many of the other results were omitted from the sample, so actives are more common in it than they were. A number with no mark means an inactive call.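 Rule for the calls: active = mean normalized replicate activity at least 50 and at least half of replicates each reaching 50; inconclusive = only one of the two criteria met; inactive = neither criterion met.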"}
{"assay": "YAP1 pathway inhibitors via CTGF transcript, primary screen, DLD1 colon cancer cells, RT-qPCR, single point (AID 743449);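 note: 0% = neutral control wells and 100% = dasatinib control wells; higher means stronger suppression of CTGF expression like dasatinib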", "details": "DLD1 CTGF mRNA qPCR, 24 h; at 12.5 µM; stronger effect = higher value"}
{"smiles": "O=C(CC1CC1)N1CC(=O)N2[C@H](CO)[C@@H](c3ccc(/C=C/c4ccccc4)cc3)[C@@H]2C1", "inhibition": "24.1%"}
{"smiles": "O=C(C[C@H]1CC[C@H]2[C@@H](COC[C@@H](O)CN2C(=O)c2ccc(F)cc2)O1)N1CCCCC1", "inhibition": "-4.99%"}
{"smiles": "C[C@H]1CN([C@@H](C)CO)C(=O)c2ccccc2-c2ccccc2CO[C@H]1CN(C)Cc1ccc(Oc2ccccc2)cc1", "inhibition": "47.8%"}
{"smiles": "COc1ccccc1-c1ccc2c(c1)[C@@H]1[C@@H](CCN1S(=O)(=O)c1ccc(C)cc1)[C@H](CO)N2", "inhibition": "37.4%"}
{"smiles": "CO[C@@H]1CC[C@@H]2CCOc3ccc(C#N)cc3C(=O)N(C)[C@H](C)C(=O)N(C)C[C@H]1O2", "inhibition": "-48.9%"}
{"smiles": "COc1ccc(S(=O)(=O)Nc2ccc3c(c2)C(=O)N([C@H](C)CO)C[C@H](C)[C@@H](CN(C)S(=O)(=O)c2ccc(Cl)cc2)OCCCC[C@H](C)O3)cc1", "inhibition": "-8.83%"}
{"smiles": "CC(C)(C)S(=O)N1Cc2cc(C(=O)NCc3ccc4c(c3)OCO4)nc(-c3cccc(-c4cccc(F)c4)c3)c2[C@@H]1CCO", "note": "(stereo partly drawn)", "inhibition": "55.2% (active)"}
{"smiles": "C[C@H](CO)N1C[C@H](C)[C@H](CN(C)C(=O)Nc2ccc(C(F)(F)F)cc2)Oc2c(NC(=O)c3ccc(-c4nccs4)cc3)cccc2C1=O", "inhibition": "-20.1%"}
{"smiles": "C[C@H](CO)N1C[C@H](C)[C@@H](CN(C)S(=O)(=O)c2cn(C)cn2)OCc2ccccc2-c2ccccc2C1=O", "inhibition": "13.5%"}
{"smiles": "CCCNC(=O)N1[C@@H](C#N)[C@@H](c2ccc(C#Cc3cccc(F)c3)cc2)[C@@H]1CO", "inhibition": "40.6%"}
{"smiles": "COc1ccc(S(=O)(=O)Nc2ccc3c(c2)C(=O)N([C@H](C)CO)C[C@H](C)[C@H](CN(C)S(=O)(=O)c2ccc(Cl)cc2)OCCCC[C@@H](C)O3)cc1", "inhibition": "-2.26%"}
{"smiles": "COc1ccc(S(=O)(=O)Nc2ccc3c(c2)C(=O)N([C@H](C)CO)C[C@H](C)[C@@H](CN(C)C(=O)Nc2c(C)noc2C)OCCCC[C@H](C)O3)cc1", "inhibition": "-7.64%"}
{"smiles": "CC(C)(C)[S@](=O)N1Cc2cc(C(=O)NCc3ccccn3)nc(-c3cccc(-c4ccccc4F)c3)c2[C@@H]1CCO", "inhibition": "53% (active)"}
{"smiles": "COc1cccc(CNC(=O)[C@H]2[C@H](CO)[C@H]3Cn4c(ccc(-c5cncnc5)c4=O)[C@H]3N2C)c1", "inhibition": "1.36%"}
{"smiles": "COc1ccc(CN(C)C[C@H]2Oc3ccc(NC(=O)Nc4ccc5c(c4)OCO5)cc3CC(=O)N([C@@H](C)CO)C[C@H]2C)cc1", "inhibition": "57.9% (active)"}
{"smiles": "C[C@H]1CN([C@@H](C)CO)C(=O)c2ccccc2-c2ccccc2CO[C@H]1CN(C)S(=O)(=O)c1cn(C)cn1", "inhibition": "10.4%"}
{"smiles": "CN1C(=O)c2cc(NC(=O)c3cccc(F)c3)ccc2OC[C@@H]2O[C@@H](CC(=O)NCc3ccccc3Cl)CC[C@@H]21", "inhibition": "36%"}
{"smiles": "O=C(c1cccc(F)c1)N1CCCCN2[C@H](CO)[C@H](c3ccc(C#CC4(O)CCCC4)cc3)[C@@H]2C1", "inhibition": "58.8% (active)"}
{"smiles": "CO[C@@H]1CN(C)C(=O)c2cc(NS(=O)(=O)c3cccc(Cl)c3)ccc2OC[C@H](C)NC[C@@H]1C", "inhibition": "4.93%"}
{"smiles": "C[C@H]1CC=CC[C@H](c2ccc(F)cc2)NC(=O)[C@H](Cc2ccccc2)N(C)C(=O)c2ccccc2O1", "note": "(mixture of isomers)", "inhibition": "-3.91%"}
{"smiles": "C/C=C/c1ccc([C@H]2[C@@H](CNC(=O)CC3CC3)N(C(=O)CC)[C@H]2CO)cc1", "inhibition": "-13.1%"}
{"smiles": "C[C@H](CO)N1C[C@H](C)[C@@H](CN(C)Cc2cccc(C(F)(F)F)c2)OCc2cnnn2CCCC1=O", "inhibition": "-35.1%"}
{"smiles": "COc1cccc(NC(=O)C[C@@H]2CC[C@@H]3[C@@H](COc4ccc(NC(=O)C5CC5)cc4C(=O)N3C)O2)c1", "inhibition": "-24.6%"}
{"smiles": "CCS(=O)(=O)Nc1ccc2c(c1)C(=O)N(C)C[C@H](OC)[C@H](C)CN(C(=O)c1ccc3c(c1)OCO3)[C@@H](C)CO2", "inhibition": "-9.16%"}
{"smiles": "COCC(=O)NC[C@@H]1[C@@H](c2ccccc2)[C@H](CO)N1C(=O)c1ccccc1", "inhibition": "19.2%"}
{"smiles": "COc1ccc(NC(=O)N(C)C[C@@H]2Oc3c(NC(=O)CCCCCC(=O)Nc4ccccc4N)cccc3C(=O)N([C@@H](C)CO)C[C@H]2C)cc1", "inhibition": "1.84%"}
{"smiles": "CC(C)[C@H]1CC=CC[C@@H](C)Oc2ccccc2C(=O)N(C)[C@H](C(C)C)C(=O)N1", "note": "(mixture of isomers)", "inhibition": "34.9%"}
{"smiles": "Cc1ccc(S(=O)(=O)Nc2ccc3c(c2)CC(=O)N([C@H](C)CO)C[C@@H](C)[C@H](CN(C)S(=O)(=O)c2ccccc2)O3)cc1", "inhibition": "-17.2%"}
{"smiles": "O=C(Nc1ccc2c(c1)[C@H]1C[C@@H](CC(=O)N3CCc4ccccc4C3)O[C@@H](CO)[C@H]1O2)c1ccc2c(c1)OCO2", "inhibition": "61.8% (active)"}
{"smiles": "C/C=C/c1ccc([C@H]2[C@@H](CO)N(C(=O)Nc3ccccc3F)[C@H]2C#N)cc1", "inhibition": "23.1%"}
{"smiles": "C[C@@H]1CN([C@H](C)CO)C(=O)c2cccc(NC(=O)c3nc4ccccc4s3)c2O[C@@H]1CN(C)C(=O)Nc1ccc2c(c1)OCO2", "inhibition": "6.24%"}
{"smiles": "CN1C(=O)c2cc(NS(=O)(=O)c3ccccc3F)ccc2OC[C@H]2O[C@H](CC(=O)NC3Cc4ccccc4C3)CC[C@H]21", "inhibition": "-1.53%"}
{"smiles": "C[C@@H]1CN([C@@H](C)CO)C(=O)c2cccc(NC(=O)c3nc4ccccc4s3)c2O[C@H]1CN(C)C(=O)Nc1ccc2c(c1)OCO2", "inhibition": "52.6% (active)"}
{"smiles": "O=C(c1cccc(F)c1)N1CCCCN2[C@H](C1)[C@H](c1ccc(C#CC3(O)CCCC3)cc1)[C@@H]2CO", "inhibition": "24%"}
{"smiles": "CNC[C@H]1Oc2c(NC(=O)Nc3cccc4ccccc34)cccc2C(=O)N([C@H](C)CO)C[C@@H]1C", "inhibition": "50.9% (active)"}
{"smiles": "COc1cccc(-c2ccc([C@H]3[C@@H](CO)N(C(=O)Cc4ccncc4)[C@H]3C#N)cc2)c1", "inhibition": "-2.53%"}
{"smiles": "COc1ccccc1-c1cccc(-c2nc(C(=O)NCc3ccncc3)cc3c2[C@H](CCO)N([S@@](=O)C(C)(C)C)C3)c1", "inhibition": "19.4%"}
{"smiles": "COc1ccccc1NC(=O)N1CCCCN2[C@H](CO)[C@H](c3ccc(-c4cccc(C#N)c4)cc3)[C@@H]2C1", "inhibition": "52.5% (active)"}
{"smiles": "COCC(=O)N1[C@H](CO)[C@H](c2ccc(C#Cc3ccccc3F)cc2)[C@@H]1C#N", "inhibition": "5.53%"}
{"smiles": "C[C@H](O)C#Cc1ccc([C@@H]2[C@@H](CO)N3CCCCN(C(=O)c4ccc5c(c4)OCO5)C[C@H]23)cc1", "inhibition": "-21.5%"}
{"smiles": "COc1ccc2c3c(n(C)c2c1)[C@@H](CO)N(CC1CC1)CC31CN(S(=O)(=O)c2cn(C)cn2)C1", "inhibition": "10%"}
{"smiles": "Cc1noc(C)c1NC(=O)N(C)C[C@@H]1OCc2ccccc2-c2c(n(C)c3ccccc23)C(=O)N([C@H](C)CO)C[C@@H]1C", "inhibition": "-14.8%"}
{"smiles": "CCCC(=O)Nc1ccc2c(c1)C(=O)N(C)C[C@H](OC)[C@@H](C)CN(Cc1ccc(F)cc1)[C@H](C)CO2", "inhibition": "-14.1%"}
{"smiles": "O=C(Nc1ccccc1)[C@@H]1[C@@H](CO)[C@@H]2Cn3c(cccc3=O)[C@H]1N2C(=O)c1ccc(F)cc1", "inhibition": "51.2% (active)"}
{"smiles": "C[C@H](O)C#Cc1ccc([C@H]2[C@@H](CO)N3CCCCN(C(=O)c4ccc5c(c4)OCO5)C[C@@H]23)cc1", "inhibition": "53.3% (active)"}
{"smiles": "O=C(Nc1ccc(F)cc1)N1CC(=O)N2[C@H](CO)[C@@H](c3ccc(C#Cc4cccnc4)cc3)[C@@H]2C1", "inhibition": "-8.94%"}
{"smiles": "COc1ccccc1NC(=O)N1CCCCN2[C@H](CO)[C@H](c3ccc(-c4cccc(C#N)c4)cc3)[C@H]2C1", "inhibition": "19.1%"}
{"smiles": "CC(C)(C)[S@](=O)N1Cc2cc(C(=O)NCCc3ccncc3)nc(-c3cccc(-c4cccc(C#N)c4)c3)c2[C@@H]1CCO", "inhibition": "79.3% (active)"}
{"smiles": "CN1CCN(C(=O)C[C@H]2CC[C@H]3[C@@H](COc4ccc(NC(=O)C5CCOCC5)cc4C(=O)N3C)O2)CC1", "inhibition": "-56%"}
{"smiles": "O=C(CN1CCOCC1)N[C@@H]1CC[C@@H](CCn2cc(C3CC3)nn2)O[C@H]1CO", "inhibition": "-8.58%"}
{"smiles": "COc1ccc(NC(=O)N2CCCCN3[C@H](C2)[C@@H](c2ccc(-c4ccccc4F)cc2)[C@@H]3CO)cc1", "inhibition": "-27.6%"}
{"smiles": "C/C=C/c1cccc(-c2nc(C(=O)Nc3nccs3)cc3c2[C@@H](CCO)N(C(=O)NC(C)C)C3)c1", "inhibition": "59.6% (active)"}
{"smiles": "CN1C(=O)c2cc(NC(=O)Cc3cccs3)ccc2OC[C@H]2O[C@@H](CC(=O)NCCc3ccncc3)CC[C@@H]21", "inhibition": "-83.9%"}
{"smiles": "COc1ccc(CN(C)C[C@@H]2OCCCC[C@@H](C)Oc3ccc(NC(=O)C4CCCCC4)cc3C(=O)N([C@H](C)CO)C[C@@H]2C)cc1", "inhibition": "-11.6%"}
{"smiles": "CCS(=O)(=O)Nc1ccc2c(c1)C(=O)N(C)[C@H]1CC[C@@H](CC(=O)N3CCN(C)CC3)O[C@H]1CO2", "inhibition": "15.7%"}
{"smiles": "CN1C(=O)c2cc(NS(=O)(=O)c3ccccc3F)ccc2OC[C@@H]2O[C@H](CC(=O)NC3Cc4ccccc4C3)CC[C@@H]21", "inhibition": "-9.49%"}
{"smiles": "O=C(Nc1ccccc1F)N1C[C@@H]2[C@H](c3ccccc31)[C@@H](CO)N2C(=O)Cc1cccnc1", "inhibition": "7.57%"}
{"smiles": "CC(=O)N1CCCCN2[C@H](CO)[C@H](c3ccc(-c4ccccc4)cc3)[C@H]2C1", "inhibition": "9.46%"}
{"smiles": "Cc1ccccc1-c1ccc([C@@H]2[C@H](CO)N3CCCCN(S(=O)(=O)Cc4ccccc4)C[C@@H]23)cc1", "inhibition": "26%"}
{"smiles": "COCc1cn(CC[C@@H]2CC[C@@H](NC(=O)Nc3c(C)noc3C)[C@@H](CO)O2)nn1", "inhibition": "4.39%"}
{"smiles": "CCC(=O)N1C[C@H](C)[C@@H](OC)CN(C)C(=O)c2cc(NC(=O)Nc3ccc(Cl)cc3)ccc2OC[C@@H]1C", "inhibition": "59.6% (active)"}
{"smiles": "C[C@H](CO)N1C[C@H](C)[C@@H](CN(C)Cc2ccc(Oc3ccccc3)cc2)OCc2ccccc2-c2ccccc2C1=O", "inhibition": "-10.6%"}
{"smiles": "CCS(=O)(=O)Nc1ccc2c(c1)C(=O)N(C)[C@H]1CC[C@H](CC(=O)NCc3ccc(OC)cc3)O[C@@H]1CO2", "inhibition": "-27.1%"}
